The text below walks through data of PubChem BioAssay (Tox21).

Each structure is given as a SMILES string. Results filed as inconclusive are left out. Where a call stands in place of a potency, no number is given. Active and inactive are the calls of the source. Calls come from the whole dose curve; as a rule, active = well fitted cell-killing curve with a large enough effect in the repeat runs; inconclusive = weak or mixed curves, or effect the other way; inactive = flat fitted curve, though single readings scatter.

A short description of experiment [1]: cAMP Responsive Elements (CRE) small molecule antagonists, cell-based qHTS assay: qHTS cell viability counter screen (AID 2060913). Note: nearly all actives have a fitted effect of over 40% in size. In outline: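 Cytotoxicity counter screen multiplexed with the CRE-bla antagonist read: HEK293T cells in DMEM with dialyzed FBS and 25 mM HEPES were treated 3 hrs under 0.25 uM final NKH477, then viability measured by CellTiter-Glo luminescence.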
On the technique in general: In qHTS, concentration-response curves come from the screen itself.

Experiment [2] in a line: cAMP Responsive Elements (CRE) small molecule agonists, cell-based qHTS assay: qHTS cell viability counter screen (AID 2060914). Note: nearly all actives have a fitted effect of over 50% in size. Put shortly:
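Luminescence read-out (CellTiter-Glo, 30 min RT) of ATP-based viability in CRE-bla HEK 293T cells, run in the same wells as the β-lactamase reporter assay after 3 h compound treatment at 37 °C.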
Potency is the fitted concentration of half-maximal effect.

Turning to `CC(=O)c1ccc2c(c1)N(CCCN(C)C)c1ccccc1S2`, the Potency entry in experiment [1] and in experiment [2] was “inactive” in each case.
For the molecule `CN1C(CSCC(F)(F)F)Nc2cc(Cl)c(S(N)(=O)=O)cc2S1(=O)=O` (centres undefined), the Potency result in experiment [1] and in experiment [2] was “inactive” each time.
In the case of `COC[C@H](c1ccc(C(F)(F)F)cc1)N1CCN(C2(C)CCN(C(=O)c3c(C)ncnc3C)CC2)C[C@H]1C`, the Potency result in experiment [1] and in experiment [2] was “inactive” in each case.
As for `CCOC(=O)c1ccc(C#Cc2ccc3c(c2)C(C)(C)CCS3)nc1`, the Potency entry in experiment [1] and in experiment [2] was “inactive” each time.
With `O=c1n(CCO)c(=O)n(CCO)c(=O)n1CCO`, the Potency result in experiment [1] and in experiment [2] was “inactive” throughout.
As to `CCN1CCN(C(=O)N[C@@H](C(=O)N[C@@H]2C(=O)N3C(C(=O)O)=C(CSc4nnnn4C)CS[C@H]23)c2ccc(O)cc2)C(=O)C1=O`, the Potency result in experiment [1] and in experiment [2] was “inactive” each time.
For the molecule `CCCC[O][Al]([O]CCCC)[O]CCCC`, the Potency result in experiment [1] and in experiment [2] was “inactive” throughout.
On to `C=CCSCC1Nc2cc(Cl)c(S(N)(=O)=O)cc2S(=O)(=O)N1` (centres undefined), for which the Potency entry in experiment [1] and in experiment [2] was “inactive” in each case.
With `CCCCC(CC)COC(=O)COc1cc(Cl)c(Cl)cc1Cl` (centres undefined), the Potency entry in experiment [1] and in experiment [2] was “inactive” throughout.
Turning to `O=C(O)Cc1sc(-c2ccccc2)nc1-c1ccc(Cl)cc1`, the Potency result in experiment [1] and in experiment [2] was “inactive” in each case.
`Oc1c(I)cc(I)c2cccnc12`: the Potency result in experiment [1] and in experiment [2] was “inactive” in each case.
For `CC(=O)C1CCCCC1=O` (centres undefined), the Potency entry in experiment [1] and in experiment [2] was “inactive” each time.
Consider `Cc1ncc(CO)c(CO)c1O`, for which the Potency entry in experiment [1] and in experiment [2] was “inactive” throughout.
On to `O=C(O)CCCCCCCCCCCBr`, for which the Potency result in experiment [1] and in experiment [2] was “inactive” throughout.
On to `O=C(/C=C/c1ccccc1)OCc1ccccc1`, for which the Potency result in experiment [1] and in experiment [2] was “inactive” throughout.
Consider `Cn1c([N+](=O)[O-])cnc1COC(N)=O`, for which the Potency entry in experiment [1] and in experiment [2] was “inactive” each time.
Regarding `C=C(C)C(=O)OC`, the Potency result in experiment [1] and in experiment [2] was “inactive” in each case.
Regarding `Cc1cnc(NC(=O)C2=C(O)c3ccccc3S(=O)(=O)N2C)s1`, the Potency entry in experiment [1] and in experiment [2] was “inactive” each time.
In the case of `ON=C1CCCC1`, the Potency entry in experiment [1] and in experiment [2] was “inactive” throughout.
As for `C1CCN2C[C@@H]3C[C@@H](CN4CCCC[C@@H]34)[C@H]2C1`, the Potency entry in experiment [1] and in experiment [2] was “inactive” each time.
On to `Cc1ccc(C=O)cc1C`, for which the Potency result in experiment [1] and in experiment [2] was “inactive” throughout.
On to `Cc1cc(C)c(NC(=O)CN(CC(=O)O)CC(=O)O)c(C)c1Br`, for which the Potency result in experiment [1] and in experiment [2] was “inactive” in each case.
For the molecule `CC(=O)c1ccccn1`, the Potency entry in experiment [1] and in experiment [2] was “inactive” each time.
With `CC1=C(C(=O)O)N2C(=O)[C@@H](NC(=O)[C@H](N)C3=CCC=CC3)[C@H]2SC1`, the Potency entry in experiment [1] and in experiment [2] was “inactive” throughout.
Turning to `Cc1c2oc3c(C)ccc(C(=O)N[C@@H]4C(=O)N[C@H](C(C)C)C(=O)N5CCC[C@H]5C(=O)N(C)CC(=O)N(C)[C@@H](C(C)C)C(=O)O[C@@H]4C)c3nc-2c(C(=O)N[C@@H]2C(=O)N[C@H](C(C)C)C(=O)N3CCC[C@H]3C(=O)N(C)CC(=O)N(C)[C@@H](C(C)C)C(=O)O[C@@H]2C)c(N)c1=O`, the Potency result in experiment [1] and in experiment [2] was “inactive” in each case.
As to `Brc1c2ccccc2cc2ccccc12`, the Potency entry in experiment [1] and in experiment [2] was “inactive” each time.
For the molecule `CN1CCC(=C2c3ccccc3CC(=O)c3sccc32)CC1`, the Potency entry in experiment [1] and in experiment [2] was “inactive” throughout.
As for `CCC(=O)O`, the Potency result in experiment [1] and in experiment [2] was “inactive” in each case.
For `O=C(O)/C=C\C(=O)O`, the Potency entry in experiment [1] and in experiment [2] was “inactive” throughout.
For `Nc1ncnc2c1ncn2Cc1c(F)cccc1Cl`, the Potency result in experiment [1] and in experiment [2] was “inactive” throughout.
Consider `CCCCOCCOC(=O)COc1cc(Cl)c(Cl)cc1Cl`, for which the Potency result in experiment [1] and in experiment [2] was “inactive” each time.
Take `COc1ccc(C(=O)CC(=O)c2ccc(C(C)(C)C)cc2)cc1`: the Potency result in experiment [1] and in experiment [2] was “inactive” each time.
With `Cc1ccc(C)o1`, the Potency result in experiment [1] and in experiment [2] was “inactive” each time.
As to `Cc1cc(C)c(C)cc1C`, the Potency entry in experiment [1] and in experiment [2] was “inactive” each time.
As for `O=S(=O)(O)c1ccccc1/C=C/c1ccc(-c2ccc(/C=C/c3ccccc3S(=O)(=O)O)cc2)cc1`, the Potency result in experiment [1] and in experiment [2] was “inactive” each time.
For the molecule `Nc1cc(C(=O)O)c(O)c(S(=O)(=O)O)c1`, the Potency result in experiment [1] and in experiment [2] was “inactive” each time.
In the case of `CCCCCCCCCCCCCCCCCC[N+](C)(C)C`, the Potency in experiment [1] is 54.6 µM (active); in experiment [2] it was 61.3 µM (active).
In the same order, the values of `O[C@@H]([C@H](O)[C@H](O)CBr)[C@H](O)CBr` are “inactive” and “inactive”.
In the same order, the values of `C=C(C)C(=O)OCCCCCCCCCC` are “inactive” and “inactive”.
In the same order, the values of `CCCC(=O)C(=O)O` are “inactive” and “inactive”.
`CCCCN(CCO)CCCC`: the Potency entry in experiment [1] and in experiment [2] was “inactive” throughout.
`COc1cc(OC)c(C(=O)CCCN2CCCC2)c(OC)c1`: the Potency entry in experiment [1] and in experiment [2] was “inactive” in each case.
Turning to `O=C(/C=C/c1ccc(O)c(O)c1)O[C@@H](C(=O)O)[C@@H](OC(=O)/C=C/c1ccc(O)c(O)c1)C(=O)O`, the Potency entry in experiment [1] and in experiment [2] was “inactive” in each case.
For `C[C@@H](O)[C@H]1C(=O)N2C(C(=O)O)=C([C@H]3CCCO3)S[C@H]12`, the Potency entry in experiment [1] and in experiment [2] was “inactive” in each case.
For `COc1ccc(-n2nc(C(F)F)cc2-c2ccc(S(C)=O)cc2)cc1` (centres undefined), the Potency result in experiment [1] and in experiment [2] was “inactive” in each case.
As for `CCCCC/C=C\CCC=O`, the Potency entry in experiment [1] and in experiment [2] was “inactive” in each case.
Take `CCC1(C)C(=O)N(Cl)C(=O)N1Cl` (centres undefined): the Potency entry in experiment [1] and in experiment [2] was “inactive” throughout.
